The full list was thinned out, with hits kept by preference.
HT1080 IDH1KD tx = kills HT-1080 cells with IDH1 knockdown; HT-1080 IDH1 knockdown viability, ATP luminescence, 48 h; Potency, µM (series often up to 46.1 µM), for the others: top-dose activity, negative = toxicity, most hits filed as cytotoxic; actives 2% (n = 360,000); AID 686971;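 further: potency means the concentration at half of the fitted maximal effect; 0% = DMSO wells and -100% = cell-free medium wells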
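Assay cells: HT-1080 with IDH1 knockdown, 750 per well, RPMI/5% FBS. Exposure: 48 h at 37 °C following 2 h pre-incubation. Read: CellTiter-Glo luminescence; fitted concentration-response, curve class assigned.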
DT40 TDP1 CPT = growth inhibition of DT40 Tdp1-/-;hTDP1 cells with camptothecin (screen for TDP1 inhibitors) | chicken DT40 Tdp1-/-;hTDP1 cells + 20 nM CPT, ATP luminescence, 48 h | Potency, µM (highest dose often 46.2 µM), for inactives: top-dose activity change, negative = growth inhibition, hits mostly inhibitors | actives 12% (n = 420,000) | AID 686979; further: potency means the concentration at half of the fitted maximal effect; nearly all actives have a fitted effect of over 55% in size
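Chicken DT40 Tdp1-/- cells stably complemented with human TDP1 were seeded at 400 cells/well in medium containing 20 nM camptothecin, exposed to pin-transferred compounds, and grown at 37 °C for at least 48 hr. Viability was read as ATP luminescence.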
12-LOX inh = ALOX12 (human) lipoxygenase inhibition; purified 12hLO, xylenol orange hydroperoxide absorbance; Potency, µM (doses to about 108 µM), inactives show at the highest dose activity change, negative = inhibition, hits mostly inhibitors; AID 1671190; actives 1.1% (n = 580,000); further: potency means the concentration at half of the fitted maximal effect
Target sequence (P18054 whole entry, looked up): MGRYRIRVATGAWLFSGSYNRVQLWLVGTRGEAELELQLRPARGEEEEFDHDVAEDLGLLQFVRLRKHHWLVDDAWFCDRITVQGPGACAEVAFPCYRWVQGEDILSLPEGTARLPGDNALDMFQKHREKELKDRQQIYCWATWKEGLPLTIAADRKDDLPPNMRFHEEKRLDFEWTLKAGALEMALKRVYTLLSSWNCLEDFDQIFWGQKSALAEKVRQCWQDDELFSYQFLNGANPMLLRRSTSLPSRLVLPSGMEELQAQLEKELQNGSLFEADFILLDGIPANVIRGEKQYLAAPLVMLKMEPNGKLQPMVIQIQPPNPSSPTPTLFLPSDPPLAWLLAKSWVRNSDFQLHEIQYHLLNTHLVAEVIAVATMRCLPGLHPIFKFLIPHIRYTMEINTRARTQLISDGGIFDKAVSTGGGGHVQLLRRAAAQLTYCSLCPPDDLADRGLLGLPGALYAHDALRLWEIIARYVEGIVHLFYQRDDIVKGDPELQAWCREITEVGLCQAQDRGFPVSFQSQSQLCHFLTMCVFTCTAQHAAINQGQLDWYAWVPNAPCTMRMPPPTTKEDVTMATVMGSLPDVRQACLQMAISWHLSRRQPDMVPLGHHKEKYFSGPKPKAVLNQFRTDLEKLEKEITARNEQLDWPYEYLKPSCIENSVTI
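Purified human 12hLO at 150 nM in 25 mM Hepes, 0.01% Triton X-100, pH 7.0, preincubated 15 min at room temperature with compound. Reaction started with 40 uM arachidonic acid, 30 min at room temperature. Hydroperoxide measured by Fe-xylenol orange, 573/405 nm absorbance ratio.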
DT40 TDP1 no CPT = qHTS for Inhibitors of human tyrosyl-DNA phosphodiesterase 1 (TDP1): qHTS in cells in absence of CPT | DT40 Tdp1-/- hTDP1 cells, no CPT, ATP luminescence, 48 h | Potency, µM (series often up to 46.2 µM), without a hit: at the top dose activity change, negative = growth inhibition, hits mostly inhibitors | actives 15% (n = 420,000); further: potency means the concentration at half of the fitted maximal effect; nearly all actives have a fitted effect of over 55% in size
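Seeded 400 DT40-hTDP1 cells/well (vehicle DMSO, no 20 nM CPT); pinned compounds; ≥48 hr at 37 °C; CellTiter-Glo luminescence as viability measure.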
HT1080-NT tox = kills 2HG-producing HT-1080-NT fibrosarcoma cells. actives 1.6% (n = 360,000). HT-1080-NT fibrosarcoma viability, CellTiter-Glo ATP luminescence, 48 h. Potency, µM (highest dose often 46.1 µM), for the others: at the top dose activity, negative = less viability, hits mostly cytotoxic;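 further: NT is the 2HG producing partner of a matched IDH1 knockdown line; potency means the concentration at half of the fitted maximal effect; 0% = DMSO-treated cells and -100% = media-only wells without cells; nearly all actives have a fitted effect of over 55% in size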
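Toxicity toward the 2HG-producing NT line was scored as %Activity, normalised to DMSO and no-cell wells, from CellTiter-Glo luminescence after 48 hours' treatment.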
IL-1B inflam inh = blocks inflammasome-driven IL-1 beta release; THP-1 LPS/ATP IL-1B secretion, AlphaLISA, 16 h; hits give low values; activity change, % at 57.5 µM; actives 4.7% (n = 360,000); AID 743279; in the data active means activity change below about -50%; inconclusive means mostly about -30% to -49%
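Secreted IL-1B measured by AlphaLISA bead assay after 16 h compound exposure of THP-1 cells; compounds (final up to 57.5 uM) added 1 h before LPS (250 ng/mL) and ATP (1.25 mM) stimulation; lower signal means less secretion.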
* marks the source's active call; other numbers are inactive results; u = inconclusive; x = no result given; [ ] = remark or other dose. Unless noted, the call rests on the fitted dose curve; in most records, active means well fitted curve in the direction sought with a large enough effect; inconclusive means small, poorly fitted or top-dose-only effect, or another doubt; inactive means no such curve, though single readings can be large; an effect the other way counts as inactive or inconclusive. Unless noted, on the % scale 0 is the no-effect control and ±100 the full control effect.

SMILES | HT1080 IDH1KD tx | DT40 TDP1 CPT | 12-LOX inh | DT40 TDP1 no CPT | HT1080-NT tox | IL-1B inflam inh
COc1cc(/C=N/Nc2ccccc2)ccc1O | 21µM* | 1% | u | -2% | u | 21
CCN1CCOC(=O)C1CC(=O)Nc1cccc(OC)c1 (centres undefined) | x | 5.2µM* | -19% | 21µM* | x | x
COc1ccccc1NC(=O)Nc1nc(CC(=O)NC2CCCCCC2)cs1 | x | x | 17% | x | x | x
[N-]=[N+]=NC(c1ccccc1)C(NC(=O)c1cc(C(F)(F)F)cc(C(F)(F)F)c1)c1ccccc1 (centres undefined) | u | u | 0% | 23µM* | u | 12
CCN(CC)CCNC(=O)c1cc(-c2ccco2)nc2ccccc12 | -5% | 29% | u | -19% | -11% | -8
CSc1ccccc1NC(=O)CO/N=C(\C)c1cc2ccccc2o1 | -11% | u | 10% | u | -3% | u
O=C(NC[C@H]1O[C@@H]2C[C@@H](CC(=O)N3CCC(F)(F)C3)O[C@@H]2[C@@H]1O)NC1CCC1 | x | x | 23%[176 µM] | x | x | x
Cc1cccc(C)c1NC(=O)CN(C)S(=O)(=O)c1c(C)noc1C | x | x | 8% | x | x | x
CN(C)[S+](=O)([O-])c1ccc2c(c1)OCCN(Cc1ccc(Cl)cn1)C2 | x | x | 49%[176 µM] | x | x | x
O=C1S/C(=C\c2ccc(N3CCOCC3)o2)C(=O)N1c1ccccc1 | u | 1.6µM* | u | 8.2µM* | u | -104*
O=C(Cc1ccccc1[N+](=O)[O-])NCCCc1ccccc1 | -16% | 16µM* | 16% | u | -15% | 1
N#Cc1ccccc1OCc1cccc2ccccc12 | x | x | -15% | x | x | x
CN(C)C[C@@H]1CN(c2ccncn2)C[C@H]1NC(=O)c1cnco1 | x | x | -4% | x | x | x
CCc1ccc2oc(C(=O)Nc3cccc4cccnc34)c(C)c2c1 | x | x | 6% | x | x | x
CCC(CC)CN1CCC2(CC1)CC1C(=O)N(CC)C(=O)N1C2 (centres undefined) | x | x | 15% | x | x | x
COc1ccc(CCN2C(=O)CN(C3CCCCCC3)C(=O)C2c2ccc(C)cc2)cc1OC (centres undefined) | x | u | u | 23µM* | x | x
CC(=O)Nc1ccc(NC(=O)CSc2ncc(C(=O)Nc3ccccc3)c(=O)n2C)cc1 | 15µM* | 21µM* | -30% | 21µM* | u | 1
COc1ccc(Cl)cc1NC(=O)Nc1nnc(N(C)C2CCCCC2)s1 | x | x | 19% | x | x | x
Clc1ccccc1C1CC(c2ccccc2)Nc2ncnn21 (centres undefined) | -11% | 15µM* | 426% | u | 1% | -3
COc1ccc(N2CCN(C(=O)CNC(=O)Cc3ccc(Cl)cc3)CC2)cc1 | 21µM* | 5.2µM* | 32µM* | 5.8µM* | u | 0
O=C(C1=C[C@H](c2csc3ccccc23)C[C@H](OCCCCO)O1)N1CCN(Cc2ccccc2)CC1 | -1% | 26µM* | 13% | u | -10% | -6
CC(=O)C1=CCC(c2ccc(F)cc2)N(S(=O)(=O)c2ccc(C)cc2)C1 (centres undefined) | 7% | u | u | 18µM* | 7% | -11
N#Cc1cccnc1NCCc1cccc2cccnc12 | x | x | -4% | x | x | x
Cc1nc2c(OCCC3CCCCC3)cccn2c1N(C)C(=O)CCC1CCCC1 | u | u | u | 16µM* | u | -53*
Cc1ccc(C)c(NC(=O)c2cc(S(=O)(=O)NCc3ccccc3)ccc2F)c1 | x | u | -27% | u | x | x
SMILES | HT1080 IDH1KD tx | DT40 TDP1 CPT | 12-LOX inh | DT40 TDP1 no CPT | HT1080-NT tox | IL-1B inflam inh
COc1ccc2cc3cc(C(=O)N4CCN(c5ccccn5)CC4)oc3nc2c1 | 2% | u | 17% | 18µM* | 10% | 6
CCOc1ccc(-c2cc(C(=O)NCCc3ccccn3)[nH]n2)cc1 | x | x | 29% | x | x | x
CCN(CC)c1nc2c3c(nc4c(c3c1C#N)CC(=O)N4c1ccc(Cl)cc1)NC(C)=N2 | -1% | u | u | 18µM* | -1% | -8
COc1ccc(Cl)cc1NC(=S)NCc1ccccn1 | 17% | u | 6% | u | 16% | 2
COc1ccc(C(=O)NC(NC(C)C)C(Cl)(Cl)Cl)cc1 (centres undefined) | x | x | 18% | x | x | x
COc1cccc(NS(=O)(=O)c2ccc3[nH]c4c(c3c2)CCCCCC4)c1 | x | 16µM* | 6% | 21µM* | x | x
O=C(C1CCCC1)N1CCC(CC2CC(c3cccc(Br)c3)=NO2)(C(=O)NCC2CCCCC2)CC1 (centres undefined) | -6% | 16µM* | u | u | -8% | 0
CCOc1cc(-c2c(C)c(CC)nc(N)c2C#N)ccc1O | u | -15% | 0% | u | -27% | 16
O=C1CC(Sc2nnnn2-c2ccccc2)C(=O)N1c1cccc(Cl)c1 (centres undefined) | u | 1.3µM* | 115% | 3.7µM* | u | -7
O=C1CCC[C@@H]2C[C@@]3(C[C@@H]4CCN1[C@H]24)Nc1cc(Cl)c(Cl)cc1NC3=NCc1ccccc1 | 3% | 18µM* | -17% | 20µM* | 1% | -19
O=C(Nc1ccc(Cl)cc1)Nc1cccc2nsnc12 | -3% | u | 138% | 29µM* | -5% | u
CCCN(CC(=O)Nc1ccc(Cl)cc1Cl)C(=O)/C=C/c1cccc([N+](=O)[O-])c1 | -5% | u | -16% | 29µM* | -3% | u
CC(=O)Nc1cccc(NC(=O)c2cc3c(=O)n4cccc(C)c4nc3n2C)c1 | x | -29% | 0% | u | x | x
COc1ccc(S(=O)(=O)Nc2cccc3c2O[C@H](CN(C)S(=O)(=O)c2ccc(Cl)cc2)[C@H](C)CN([C@H](C)CO)C3=O)cc1 | -9% | u | -3% | 18µM* | -8% | -18
O=C(Nc1ccc(F)cc1)C(CCc1ccccc1)N1CCN(c2cccc(C(F)(F)F)n2)CC1 (centres undefined) | u | 18µM* | -14% | u | u | 0
O=C1CC2(CCN(C(=O)c3ccccn3)CC2)Oc2ccccc2N1 | x | x | 1%[6.33 µM] | x | x | x
CC1CCN(Cc2c(O)ccc3c(=O)c(Oc4ccccc4Cl)c(C(F)(F)F)oc23)CC1 | x | u | -18% | 21µM* | x | x
C[n+]1ccccc1/C=N/O | -2% | 0% | u | 2% | 41% | 23
O=C(NCc1ccc(Cl)cc1)C1CCCN(c2ncnc3nc[nH]c23)C1 (centres undefined) | x | x | 0% | x | x | x

Screens from PubChem.
